# Whole data set: some 25,000 sequences, median “ln(normalized median fluorescence intensity)” near 9.3, cut for the highest 2% near 10. The full list was thinned out, with the highest values kept by preference.
# Tested on: PF3D7_0420300 AP2 domain 1 (GST-tagged)
# Assay: gcPBM binding intensity (ln(normalized median fluorescence intensity)); higher = stronger DNA binding
# In short: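 DNA-binding domains from P. falciparum, fused to GST and produced in E. coli, were put on an Agilent 4 × 180k double-stranded probe array for 1 h in 1× PBS holding 1% milk, 0.2 mg/ml BSA, 0.5% salmon testes DNA and 0.03% Triton X-100. Probes were primer-extended, 36 bp long and drawn from intergenic genomic regions, with negative controls included. After Alexa488 anti-GST antibody detection and a 488 nm scan, binding intensity was set as the highest Masliner-normalised natural-log median intensity across replicate spots of either probe orientation.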
row,Sequence,gcPBM binding intensity (ln)
1,TATATATTTCATAATACACACGAAAAAAAAAAAAAA [CACACA_site8972],9.31
2,AACGCACGAGGACACACACACATATTTATATTTATA [CACACA_site6608],9.87
3,AACATTATAAGACACACACACACATATATAAATATA [CACACA_site6622],10.3
4,TTTTTTTTTTTTTTTTGTACATAATAAATGTTCTTA [XGTACX_site6754],8.64
5,TGTAGCCTGGAGAAGAGTACATAGTATCTGGTAGCT [XGTACX_site4943],9.12
6,AATTAACAAAAACACACACACACACCCACAAAAAAA [CACACA_site517],10.1
7,TTTATTTTCCAAAGGGTGCACATAGTTGAAACGATA,9.2
8,AATACATACATACATACATGCATATATATATATATA [TGCATGCA_site462],9.42
9,CATAATAATAGAAACACACACACATAGACATATATA [CACACA_site1308],10.2
10,TCCTTTTCATCTTGTAGTACGGAAATGTAGCTCCAA [XGTACX_site8563],9.09
11,ATAATTTGTGGACACACACACACACCGACATATATA [CACACA_site8718],10.2
12,CAAAAAATGAAACACACACACACACCCATAAATAAA [CACACA_site1231],10.1
13,CAAACCCACCAACACACACACACAAAAATGATTAAA [CACACA_site2432],9.82
14,CAAAAGGATATGCACACACACACACGGATATTTATA [CACACA_site7099],10.2
15,AATGGAAAAATAGGCACACACACATAAATACAGATA [CACACA_site4844],10.3
16,TATGTGAATATAATCACACACAATACGGAAAGAGAC [CACACA_site7311],10.2
17,TAAACACCCATATAAACACACATATAAACACCCATA [CACACA_site5382],9.84
18,AAAGAAAAAAAAAACACACACACACCCATTCAATAT [CACACA_site38],10.2
19,ATAAAATACAGATAAACACACATATAAACACCCATA [CACACA_site5381],9.92
20,TAATATACTTAATACACACACGAATATTTATAAATA [CACACA_site6675],9.73
21,ATAATATGAAAACACACACACACACCCAAAAAAAAA [CACACA_site2011],10.2
22,AGTATATAAAATACTGTATCGATGGGGGAGGGCGCA [CACACA_negctrl_site1612],10
23,CATAATACAGATAACACACACAATTATACATAAAAT [CACACA_site5742],10

row,Sequence,gcPBM binding intensity (ln)
1,AAAAAAAACATCCTCACACATATATATATATATATA [CACACA_site5166],9.18
2,TATAAATAAAGACACACACACACACCGTATAATTAC [CACACA_site7829],10.2
3,TCATAATGAAAACAAGCACACATACATAAAATAAAA [CACACA_site9069],9.7
4,AAGCACAAAAAATACACACACAAAAAATAAAAAAAG [CACACA_site1840],10.1
5,AACATATAAAAATATGCACACACAGGAATACAAACA [CACACA_site8127],10.3
6,ATTAATAAATAAATGACACACACACCCACAAAAAAA [CACACA_site8839],9.97
7,AAAAAAAAAAAACACACACACAAAAAAAAATATATA [CACACA_site1105],10.1
8,ACTTGTAAGAGACACACACACACACGGATATAAATA [CACACA_site6517],10.1
9,GTTATAGAAGCATTCACACACACACGGACATACACA [CACACA_site6801],10.1
10,TATAATAATCCACAAGCACACACACCCACATATATA [CACACA_site8343],9.93
11,TACACGCATAAACACACACACACACCCATATATATA [CACACA_site8114],10.4
12,ATGGCCATAATATAGACACACATATATAAATATATA [CACACA_site2230],9.28
13,AAAAAAAACAGACACACACACATACACATACATACA [CACACA_site2857],10.2
14,ATAAAAAAATCAGACACACACACGTAAACACATACA [CACACA_site5529],10.1
15,TATATATACATATACACACACACACCCATATATATA [CACACA_site2246],10.2
16,ATATATACATATAACACACACATATATATATATATA [CACACA_site2575],9.56
17,TCTATATAGATTTGCACACATAAAAATGCTTATATA [CACACA_site2389],9.27
18,AAAAAACAAAAACACACGCACACAAAAAAAAAAAAA [CACACA_site802],9.82
19,TTGTAAGAAAAACACACACACACATATATATATATA [CACACA_site795],9.95
20,ATAAAATACATATAAACACACATATAAACCGACATA [CACACA_site2477],10
21,AACTTGTATTTATACACACACACACTAGCTTTTTTT [CACACA_site5132],10.2
22,TTCAAAGACACAATCACACACATACATAAATATACA [CACACA_site687],9.84
23,AAAAAAAAAAAACACACACACACACCCACAAAATAT [CACACA_site1447],10.2

row,Sequence,gcPBM binding intensity (ln)
1,CAAAAGAAGGTAAACACACACACACGCATACAAAAA [CACACA_site7724],10.1
2,AAAAAAAAAACAAATGCATGTAATATAAGAATTACA [TGCATGCA_site908],9.27
3,ATATATTATTTCTAGTGTACATACCCATATATAATA [XGTACX_site8902],9.46
4,TCATAAATGAAACACACACACACATCTGGATACCCC [CACACA_site3332],10.1
5,AAAAATCATTTAAGAACACACAAATATTTCCATTAA [CACACA_site1488],9.35
6,AAAAGCAAGTTCCAGGGTACATATATATGAAAAAAC [XGTACX_site2408],9.58
7,AAAAGGAACAGACACACACACATATATAAATATGTA [CACACA_site7656],9.97
8,AAAAATTTGGCATACACACACACACCCACACCCACA [CACACA_site587],10.2
9,AAATAAAAAACAGTGGCACACATTATGTATCCACCT [CACACA_site3756],9.32
10,ATATAAATAATATAAATACACACTAAAAAAAATATA [CACACA_site542],9.69
11,ATAAAGAAAATATGGAGTACATTTATATCCAATATA [XGTACX_site3085],9.17
12,GTTACACCAACAAACACACACACACCGACACCCAAA [CACACA_site5361],10.1
13,TGATCAATGGATTTAACACACAAAAAAAAAAAAAAA [CACACA_site3845],9.11
14,TAAATATATAAATACACACACACCAAAGCAATAGAT [CACACA_site5605],10.2
15,AATAAGAAAACAAATGCACACCATTTATATAGATTA [CACACA_site8261],9.56
16,AAAAAAAAAAAACACACACACACACTAATACATACA [CACACA_site8135],10.1
17,TAAACAGACATATAAACACACATACATACATACATA [CACACA_site7215],9.56
18,AATATAAACACAAACACACACATATATATATATATA [CACACA_site4307],9.68
19,AAACAAATAGACACTTGTACGTAAGTAAATAATTAA [XGTACX_site6157],9.43
20,TTTTCAATTTTTTATGAACACACAAAAAAAAAAAAA [CACACA_site8808],8.77
21,TATTAATTCATTTTTTTTTTTTTTTTTTTTTTTTTT [CACACA_negctrl_site1215],9.13
22,TTTAACAACTATTTCTGTACACATTTTTATATAATT [XGTACX_site4917],9.47
23,TACAGACAGAAATGCACACACATATTTATATTTATA [CACACA_site7139],9.75

row,Sequence,gcPBM binding intensity (ln)
1,AAAAAAAAAAAAAAAAGTACGTATCAAAGCATCAAA [XGTACX_site880],9.42
2,TAACCATACATACATACACACACACCCACATATATA [CACACA_site8951],10.1
3,TATAAATAGAGACACACACACATATAAATAAATATT [CACACA_site7854],10.1
4,CAATATAAAAAACACACACACAAACATATATTTATA [CACACA_site3703],10.1
5,ATTATGCACCAACACACACACACACCCCTAAAAAAT [CACACA_site2568],10.3
6,CAAATACATGGACACACACACATATACAGATATATA [CACACA_site5854],10
7,ATAATAAAAAAAAATGCACACATATATATATATATA [CACACA_site8766],9.21
8,AATATATAAGTGTTGTGTACTAAAGTATTTTCCTAT [XGTACX_site1622],9.5
9,TAATAAATAAATGACACACACACACCCAAAAAAAAA [CACACA_site2623],10.2
10,TAGTGTATGATAATATGTACATACATTTATATAATA [XGTACX_site6330],9.11
11,CGCACCCACAGACACACACACACATATATATATATA [CACACA_site2202],10.2
12,TACAGATAAAAGTACACACACACACCGATATATATA [CACACA_site4675],10.2
13,AAAAAAAACAGACACACACACATACAAAATATATAT [CACACA_site1449],10.2
14,TTTATATAACAACAAAATGGAAATATATATGTATGT [TGCATGCA_negctrl_site98],9.53
15,AGCACAAGCACAAGCACACATTTATATATAAATACA [CACACA_site4642],9.42
16,AAAAAAAAAAAAGAAACACACACATATATATATATA [CACACA_site8525],9.69
17,AACATAATAAAAATGGATATAATTCAAAGTTTGTAA [TGCATGCA_negctrl_site529],9.25
18,ATTGGGTTCATCAGCACACACAACATCATGTAATAA [CACACA_site5093],9.5
19,CACAGACACCCATACACACACATACCCATATATATA [CACACA_site5023],10
20,ACAAAAAAAAACGTGGTGCATTAATAATATTGTATA [GTGCAC_site9469],9.43
